Unmarked numbers belong to inactive results.
Tested on: Vero E6 infected with SARS-CoV-2
Experiment: inhibition of SARS-CoV-2 cytopathic effect; higher = more antiviral protection, active = above 15
Conditions: 48 h

Row | Compound | inhibition of SARS-CoV-2 cytopathic effect (1 nM) [%] | inhibition of SARS-CoV-2 cytopathic effect (8.33 nM) [%] | inhibition of SARS-CoV-2 cytopathic effect (100 nM) [%] | inhibition of SARS-CoV-2 cytopathic effect (833.33 nM) [%] | inhibition of SARS-CoV-2 cytopathic effect (10000 nM)
1 | CS(=O)(=O)OCCCCOS(C)(=O)=O [busulfan] | -2.94 | -4.62 | -3.55 | -3.78 | -4.14%
2 | COc1cccc(Nc2ncnn3ccc(CN4CC[C@@H](N)[C@H](O)C4)c23)c1 | -0.26 | 0.1 | -6.81 | -16.4 | -22.6%
3 | COc1ccc(Cc2cnc(N)nc2N)cc1OC [diaveridine] | -0.02 | 0.43 | -0.86 | 2.81 | 0.75%
4 | CC(C)=CCC[C@](C)(O)[C@H]1CC[C@]2(C)[C@@H]1[C@H](O)C[C@@H]1[C@@]3(C)CC[C@H](O)C(C)(C)[C@@H]3[C@@H](O)C[C@]12C [hemomex-s] | -1.07 | 0.12 | 5.17 | -0.7 | 0.84%
5 | N#C/C(=C\c1ccc(O)c(O)c1)C(=O)NCCCc1ccccc1 | -2.32 | -2.1 | -0.73 | 0.57 | 0.75%
6 | N=C(N)NC(=N)NCCc1ccccc1 [phenformin] | -3.22 | 0.38 | -2.7 | -2.58 | -5.63%
7 | Clc1ccc(CSC(Cn2ccnc2)c2ccc(Cl)cc2Cl)cc1 (stereo not given) [sulconazole] | -1.13 | 2.09 | 0.76 | -1.38 | -0.46%
8 | CCOC(=O)c1cnc2c(cnn2CC)c1NN=C(C)C [etazolate] | -0.85 | 4.04 | 0.13 | 1.35 | -1.47%
9 | CCS(=O)(=O)c1ccc2oc(-c3ccc4ccccc4c3)nc2c1 [ezutromid] | 3.38 | 0.67 | -1.92 | 2.64 | 1.18%
10 | CCOC(=O)Nc1ccc2c(c1)N(C(=O)CN(CC)CC)c1ccccc1CC2 | -0.45 | 0.56 | 1.77 | 0.29 | 0.79%
11 | O=C(NC(O)C(Cl)(Cl)Cl)NC(O)C(Cl)(Cl)Cl (stereo not given) [dicloralurea] | -4.23 | -2.71 | -0.82 | -3.4 | -4.69%
12 | O=c1oc(-c2ccc(C(F)(F)F)cc2)nn1Cc1cc(Cl)ccc1O | -2.43 | -1.09 | 3.13 | 3.7 | 13.8%
13 | CC(C)OC(=O)C1=CN(C(=O)c2ccc(F)c(F)c2)CC(C)(C)c2c1[nH]c1ccccc21 | -2.29 | -1.15 | -3.38 | -4.11 | -3.87%
14 | O=C(O)c1cnn(-c2nc3cc(OC(F)(F)F)c(Cl)cc3[nH]2)c1 | 0.36 | 1.44 | 1.23 | 1.43 | -0.28%
15 | CC1(C)OC(=O)NC1=O [dimethadione] | -1.41 | -1.5 | 0.11 | 0.78 | 0.15%
16 | Cc1c(C)c2c(c(C)c1O)CCC(C)(COc1ccc(CC3SC(=O)NC3=O)cc1)O2 (stereo not given) [troglitazone] | 1.07 | 1.5 | 1.01 | 2.48 | 5.84%
17 | OCC(Br)(Br)Br [tribromoethanol] | 3.45 | 0.33 | 2.81 | 4.01 | 1.49%
18 | COc1ccc(Cc2nccc3cc(OC)c(OC)cc23)cc1OC [papaverine] | -0.41 | 0.26 | -3.04 | -2.94 | -1.53%
19 | CCCCCCCCCCCCCCCCCCCCCCCCCCCCO [1-octacosanol] | 1.47 | 3.47 | 4.36 | -0.37 | 1.08%

Row | Compound | inhibition of SARS-CoV-2 cytopathic effect (1 nM) [%] | inhibition of SARS-CoV-2 cytopathic effect (8.33 nM) [%] | inhibition of SARS-CoV-2 cytopathic effect (100 nM) [%] | inhibition of SARS-CoV-2 cytopathic effect (833.33 nM) [%] | inhibition of SARS-CoV-2 cytopathic effect (10000 nM)
20 | Cn1cc(C[C@@H](N)C(=O)O)c2ccccc21 [indoximod] | -3.51 | -2.58 | -2.33 | -1.85 | -1.3%
21 | CCCCCCCCCCCC(=O)O [lauric-acid] | 0.97 | 2.75 | 0.72 | -1.45 | -1.99%
22 | CC(C)(C)c1ccc(CN(Cc2cccc(OCC(=O)O)c2)S(=O)(=O)c2cccnc2)cc1 [evatanepag] | -1.15 | -0.63 | -1.94 | -1.15 | -2.53%
23 | Oc1cc2c(cc1O)[C@H]1c3ccccc3CN[C@@H]1CC2 (racemic) [dihydrexidine] | -2.37 | -1.57 | 0.62 | -2.04 | 2.92%
24 | CCC[C@@]1(CCc2ccccc2)CC(O)=C([C@H](CC)c2cccc(NS(=O)(=O)c3ccc(C(F)(F)F)cn3)c2)C(=O)O1 [tipranavir] | -0.16 | 4.7 | 1.56 | 0.71 | 4.99%
25 | O=C(Cn1c(=O)sc2ccc(Cl)cc21)N1CCN(CCO)CC1 [tiaramide] | -2.08 | -1.84 | -3.6 | -1.93 | 2.14%
26 | C#C[C@]1(OC(C)=O)CC[C@H]2[C@@H]3CCC4=C[C@@H](OC(C)=O)CC[C@@H]4[C@H]3CC[C@@]21C [ethynodiol-diacetate] | 1.35 | 3.73 | 2.52 | -2.62 | -1.63%
27 | Nc1nc(=O)c2nc(CNc3ccc(C(=O)N[C@@H](CCC(=O)O)C(=O)O)cc3)cnc2[nH]1 [folic-acid] | -1.27 | 1.24 | 0.24 | 1.38 | -0.44%
28 | CC(C)(C)NC(=O)[C@@H](c1cccnc1)N(C(=O)c1ccco1)c1ccc(C(C)(C)C)cc1 | -0.21 | 1.78 | 0.92 | -2.61 | -3.73%
29 | Cc1cccc(C)c1OCC(=O)N[C@@H](Cc1ccccc1)[C@@H](O)C[C@H](Cc1ccccc1)NC(=O)[C@H](C(C)C)N1CCCNC1=O [lopinavir] | 1.3 | 1 | 1.43 | 0.57 | 12.6%
30 | NC(=O)c1ccc[n+]([C@@H]2O[C@H](COP(=O)([O-])OP(=O)(O)OC[C@H]3O[C@@H](n4cnc5c(N)ncnc54)[C@H](O)[C@@H]3O)[C@@H](O)[C@H]2O)c1 [nadide] | -2.68 | -2.65 | -0.81 | -0.61 | -0.54%
31 | N#Cc1nn(-c2c(Cl)cc(C(F)(F)F)cc2Cl)c(N)c1[S+]([O-])C(F)(F)F (stereo not given) [fipronil] | 0.34 | 3.14 | 1.21 | 3.8 | 3.66%
32 | CCN(C)C(=O)Oc1cccc([C@H](C)N(C)C)c1 [rivastigmine] | -1.4 | 0.73 | 2.11 | -1.22 | -1.56%
33 | O=C(c1ccc(-c2ccc(Cl)cc2)o1)N(Cc1ccccn1)c1ccc(N2CCNCC2)cc1 | -2.64 | 1.12 | -0.23 | -1.66 | 43.8% (active)
34 | CCC[C@@H](NC(=O)N1C(=O)C(CC)(CC)[C@@H]1Oc1ccc(C(=O)N2CCN(C)CC2)cc1)c1ccc2c(c1)OCO2 | 1.03 | 1.44 | -0.09 | 1.96 | -6.67%
35 | CCCC(C(=O)OCCN(CC)CC)(c1ccccc1)c1ccccc1 [proadifen] | -8.13 | -2.48 | -0.9 | -3.07 | -9.2%
36 | CCN1CCN(C(=O)Cc2ccc(Nc3ncc(F)c(Nc4ccc(C(=O)Nc5ccccc5Cl)cc4)n3)cc2)CC1 [aurora-a-inhibitor-i] | -0.07 | -0.73 | -0.58 | 0.9 | 4.49%
37 | COc1ccc(CCC(=O)c2c(O)cc(O[C@@H]3O[C@H](CO)[C@@H](O)[C@H](O)[C@H]3O[C@@H]3O[C@@H](C)[C@H](O)[C@@H](O)[C@H]3O)cc2O)cc1O [Neohesperidin dihydrochalcone (Nhdc)] | -1.62 | -3.36 | -1.21 | 0.9 | -1.64%
38 | CC(=O)CC(c1ccccc1)c1c(O)c2ccccc2oc1=O (stereo not given) [warfarin] | -10.1 | -9.65 | -9.92 | -10.1 | -14.2%
